SRC3 inh: inhibits human SRC3 coactivator | Q9Y6Q9 | HEK293 GAL4-SRC3 luciferase reporter, luminescence | inhibition, % at 3.6 µM | 360,000 tested, 0.17% active | AID 588352;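 active = inhibition above a per-campaign cutoff, the mean of all compounds plus 3 SD, cut at about 60% in these data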;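 note: 0% = DMSO-treated cells and 100% = gossypol-treated cells at 36 µM; higher means less SRC3-driven luciferase light from the GAL4 reporter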
NR5A2 inv ag: NR5A2 inverse agonism in reporter assay; HEK293T StAR-luciferase reporter, LRH-1 transfected, 24 h; 360,000 tested, 0.13% active; AID 602396; inhibition, % at 3.6 µM;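 active = inhibition above the mean inhibition of all tested compounds plus 3 SD, cut at about 73% in these data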;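 note: 0% = DMSO wells and 100% = reporter-only cells lacking LRH-1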
Gli-Sufu block: Gli-Sufu pathway antagonism; Sufu-KO-LIGHT fibroblasts, Gli luciferase reporter luminescence; inhibition, % at 5 µM; 340,000 tested, 0.74% active; AID 588413;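 active = inhibition above about 55%, limit read from the data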;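 note: 0% = DMSO-treated cells and 100% = wells with medium but no cells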
NR2F2 inh: inhibitors of human COUP-TFII (NR2F2); P24468; HEK293T NGFI-A luciferase reporter, luminescence; inhibition, % at 8.6 µM; 370,000 tested, 0.7% active; AID 686940;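 active = inhibition above a per-plate cutoff, mean inhibition of test wells between control levels plus 3 SD, cut at about 38% in these data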;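 note: cells cotransfected with COUP-TFII expression vector driving the NGFI-A reporter; 0% = median of COUP-TF2 test wells and 100% = reporter-only cells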
Target sequence (P24468 whole entry, looked up): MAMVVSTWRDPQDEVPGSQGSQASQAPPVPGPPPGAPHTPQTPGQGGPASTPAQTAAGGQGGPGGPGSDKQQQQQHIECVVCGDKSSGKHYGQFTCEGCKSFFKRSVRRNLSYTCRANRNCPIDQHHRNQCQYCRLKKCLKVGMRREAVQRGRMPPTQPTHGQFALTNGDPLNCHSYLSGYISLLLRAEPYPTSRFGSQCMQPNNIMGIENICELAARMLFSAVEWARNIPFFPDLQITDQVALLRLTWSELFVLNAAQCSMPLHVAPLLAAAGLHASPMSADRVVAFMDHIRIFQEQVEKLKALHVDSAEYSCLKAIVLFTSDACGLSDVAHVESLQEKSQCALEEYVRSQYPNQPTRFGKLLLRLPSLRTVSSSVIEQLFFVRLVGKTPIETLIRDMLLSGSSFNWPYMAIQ
NCOA2 inhibitor: inhibits human steroid receptor coactivator 2; inhibition, % at 9 µM; AID 651957; HEK293 GAL4-SRC2 luciferase reporter, luminescence; 370,000 tested, 0.17% active;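 active = inhibition above the mean inhibition of all tested compounds plus 3 SD, set per campaign, cut at about 52% in these data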;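 note: 0% = DMSO treated cells and 100% = cells given Gossypol at 36 µM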
NCOA1 inh: inhibitors of human steroid receptor coactivator 1 (SRC1) | 360,000 tested, 0.12% active | inhibition, % at 3.6 µM | Q15788 | AID 588354 | HEK293 GAL4-SRC1 luciferase reporter, luminescence;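 active = inhibition above the campaign mean plus 3 SD, with each screening campaign given its own cutoff, cut at about 60% in these data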;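 note: 0% = DMSO treated cells and 100% = gossypol at 36 µM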
Gli antag conf: Gli-SUFU antagonism confirmation, single concentration; shares compounds with Gli-Sufu block; Sufu-KO-LIGHT cells, Gli luciferase reporter, luminescence; inhibition, % at 5 µM; 2,500 tested, 40% active; AID 602428;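 active = mean inhibition at 5 µM reaching about 45%, limit read from the data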;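 note: plate controls were DMSO-treated cells for no effect and wells lacking cells for full effect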
SufuKO cytotox: counter-screen for Gli-SUFU antagonists: cytotoxicity; cytotoxicity, % at 5 µM; shares compounds with Gli-Sufu block; 2,500 tested, 32% active; Sufu-KO-LIGHT cells cytotoxicity, ATP luminescence;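 active = mean cytotoxicity at 5 µM above about 25%, limit read from the data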;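 note: cells exposed to compound overnight for roughly 16 to 18 hours; plate controls were DMSO wells with cells for no effect and medium without cells for full effect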
Wnt3a counter: inhibits Wnt3a reporter, counter-screen for Gli-SUFU antagonists; Wnt-LIGHT cells, Wnt3a-driven luciferase reporter, luminescence; 2,500 tested, 20% active; shares compounds with Gli-Sufu block; inhibition, % at 6.25 µM;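 active = mean inhibition above about 25%, limit read from the data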
Numbers without * were called inactive; x = no result shown. Compounds with a hit are over-represented: about 1.3% of the library has one in this group of screens.

SMILES	SRC3 inh	NR5A2 inv ag	Gli-Sufu block	NR2F2 inh	NCOA2 inhibitor	NCOA1 inh	Gli antag conf	SufuKO cytotox	Wnt3a counter
NC(=O)c1ccc(N2CCN(c3ccccc3O)CC2)c([N+](=O)[O-])c1	8	7	26	16	24	7	x	x	x
O=C(CCN1C(=O)/C(=C/c2ccccc2Cl)SC1=S)NNC(=O)c1cccnc1	22	-4	5	13	14	4	x	x	x
CN(CCc1ccccn1)C(=O)CC1C(=O)NCCN1Cc1ccc(-c2ccccc2)cc1 (stereo unspecified)	16	8	60*	-10	15	-21	9	1	-25
COc1cc(OC)c2c(-c3cccc(-c4ccc(OC)c(F)c4)c3)cc(=O)oc2c1	8	21	60*	-77	-3	-32	59*	60*	-7
CC(C)[C@H](NC(=O)[C@H](C)NC(=O)OC(C)(C)C)C(=O)N1CCC2CCN(Cc3ccccc3)CC21 (stereo partly specified)	x	x	x	-10	-10	x	x	x	x
COC(=O)[C@H]1C[C@@]2(C#N)c3ccccc3N(C(=O)OC(C)(C)C)[C@H]2N1C(=O)OC(C)(C)C	x	x	x	-1	0	x	x	x	x
CCOC(=O)c1sc2nc(CC(=O)OC)nc(NCc3ccc(Cl)cc3)c2c1C	-6	5	55*	x	x	7	53*	26*	-19
CCOc1ccc(-n2c(SCC(=O)Nc3ccc(S(=O)(=O)Nc4cc(C)nc(C)n4)cc3)nnc2-c2ccco2)cc1	x	x	x	-13	-17	x	x	x	x
CCc1ccc(CN2CCC(Oc3ccc(C(=O)N4CCCC4)cc3)CC2)cc1	4	-19	22	20	6	4	x	x	x
C[C@@H]1ON(C)[C@H]2C[C@H]3c4[nH]c5c(-c6ccccc6)cccc5c4CCN3C(=O)[C@@H]12	x	x	x	-8	-3	x	x	x	x
Cc1ccc2nc(NC(=O)C3CCN(S(=O)(=O)c4cccnc4)CC3)sc2c1	-1	6	-7	26	15	4	x	x	x
Cn1nc(C(=O)NC2CCCN(Cc3ccccc3F)C2)c2ccccc2c1=O (stereo unspecified)	-3	-7	19	4	28	5	x	x	x
Cc1ccc(S(=O)(=O)N2CCc3ccccc3C2)cc1	2	13	3	-6	-12	8	x	x	x
COC(=O)C(C)Sc1nc2c(cnn2-c2ccc(Cl)cc2)c(=O)[nH]1 (stereo unspecified)	6	-9	60*	2	-28	9	16	7	1
COC(=O)[C@]12C[C@H](CC(=O)N3CCC(c4ccccc4)CC3)C(=O)N(CCc3ccc(OC)c(OC)c3)C1=C[C@H](C(C)C)O[C@@H]2C1CC1	x	x	x	11	22	x	x	x	x
O=C(CNc1cccc(S(=O)(=O)N2CCCCC2)c1)Nc1cccc(F)c1	-6	2	-6	-4	-8	-20	x	x	x
Cc1cc(C)n2nc(SCC3COc4ccccc4O3)nc2n1 (stereo unspecified)	-35	-65	99*	-47	-38	-59	-13	9	-82
CC(C)(C)c1ccc2c(c1)OC(C(=O)N/N=C\c1ccc[nH]1)CO2 (stereo unspecified)	12	5	90*	34	6	-2	92*	9	-14
CCn1c(/C=C/Nc2ccccc2)[n+](CC)c2cc(Cl)c(Cl)cc21	11	21	66*	-9	4	7	61*	18	8
Cc1ccc2nc(NCC(=O)O)nc(-c3ccccc3)c2c1	-3	10	-4	4	5	12	x	x	x
N#Cc1cccc(-n2cc(COC(=O)NCCc3ccccc3)nn2)c1	x	x	x	-9	-22	x	x	x	x
CCCCN(C)S(=O)(=O)c1ccc2[nH]c(=O)oc2c1	x	x	x	9	-25	x	x	x	x
O=C(CN(C(=O)CCC(=O)Nc1nccs1)c1cccc(C(F)(F)F)c1)NCC1CCCO1 (stereo unspecified)	-7	-2	56*	-4	-32	5	17	26*	-26
COc1ccc(C(O)C(CN2CCOCC2)c2ccccc2)cc1F (stereo unspecified)	13	9	6	-4	12	2	x	x	x
